In PubChem BioAssay (EPA / NIEHS) one finds outcome and AC50 data, which are given here for 19 molecules.

The structures appear in SMILES notation. Several values for one entry are separate records, joined by “and”; a condition that tells them apart may be missing. Equal entries are not always repeated. Inconclusive results are not listed. A structure can be active in one record and inactive in another. Activity calls are given as the source filed them. Rule for the calls, unless noted: active = hit-call score of the fitted dose curve at least 0.9, where 1 is the maximum; inactive = score below 0.9.

Test [1] is described as follows: CCTE_Shafer_MEA_acute_AB: CCTE's Alamar Blue Assay for Cytotoxicity in the Neural Acute Assay, Shafer Lab (AID 2284069; active = hit-call score of the fitted dose curve at least 0.9, where 1 is the maximum;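 note: active compounds lower the viability signal compared with DMSO wells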). An outline of the steps: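 Resazurin reduction (CellTiter Blue, 1:6 in fresh medium) read at ex 544/em 590 nm marks viability loss relative to DMSO. Cells: primary rat cortical neuron networks on microelectrode arrays, treated after baseline recording at 13 or 15 days in vitro.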
Background: Alamar Blue is a resazurin reagent that responds to reducing activity.

A short description of test [2]: CCTE_Shafer_MEA_acute_LDH: CCTE's Lactate Dehydrogenase Assay for Cytotoxicity in the Neural Acute Assay, Shafer Lab (AID 2284086; active = hit-call score of the fitted dose curve at least 0.9, where 1 is the maximum;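 note: active means LDH release rises above DMSO vehicle level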). The method in brief: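 Cytotoxicity readout: spectrophotometric LDH activity in supernatant of rat primary cortical neurons, post-plating day 13 or 15, sampled after 40 min compound exposure; signal gain relative to DMSO baseline.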
The test system of the next test is DIO3 (gene 1735). As to the kind of experiment: CCTE_GLTED_hDIO3: CCTE's human Deiodinase 3 (DIO3) Inhibition Assay, Great Lakes Toxicology and Ecology Division (GLTED) Lab (AID 2284055; active = hit-call score of the fitted dose curve at least 0.9, where 1 is the maximum;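 note: potency is for inhibition seen as loss of released iodide signal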). An outline of the steps: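 Steps: incubate adenovirus-produced hDIO3 with chemical for 3 hours; detect freed iodide via cerium-arsenic Sandell-Kolthoff colorimetry; compare with DMSO baseline.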

A short description of test [3]: CCTE_Shafer_MEA_dev_per_network_spike_spike_number_mean: CCTE's Neural Network Formation Assay for Mean Number of Spikes in a Network Spike, Shafer Lab (AID 2284053).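 For AC50: fitted as decrease in spikes per network spike relative to DMSO.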 The method in brief:
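Mean spike count within each network spike, taken in a 0.05 s window at its peak, was recorded on days 5, 7, 9 and 12 and integrated as trapezoidal area under the curve. Rat cortical cultures on MEA plates received continuous compound from day 0, refreshed at medium changes on DIV 5 and 9.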

A short description of test [4]: CCTE_Shafer_MEA_dev_per_network_spike_spike_percent: CCTE's Neural Network Formation Assay for Percent of Spikes in a Network Spike, Shafer Lab (AID 2284054). An outline of the steps: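 Metric: fraction of spikes falling in a 0.05 s window at network-spike peaks. Recordings were made on days 5, 7, 9 and 12 and collapsed by trapezoidal AUC. Cultures were rat cortical neurons on MEA plates, dosed continuously from plating, re-dosed at media changes.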

A short description of test [5]: CCTE_Shafer_MEA_dev_LDH: CCTE's Lactate Dehydrogenase Assay for Cytotoxicity in the Neural Network Formation Assay, Shafer Lab (AID 2284068; active = hit-call score of the fitted dose curve at least 0.9, where 1 is the maximum;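 note: exposure for twelve days from plating with re-dosing on DIV 5 and 9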). An outline of the steps: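 Primary rat cortical neurons were cultured on PEI-coated MEA plates and exposed from plating through day 12, with compound renewed at medium changes on DIV 5 and 9. LDH activity was read spectrophotometrically; loss of signal versus DMSO indicates reduced viability.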

The nature of test [6]: CCTE_Shafer_MEA_dev_AB: CCTE's Alamar Blue Assay for Cytotoxicity in the Neural Network Formation Assay, Shafer Lab (AID 2284083; active = hit-call score of the fitted dose curve at least 0.9, where 1 is the maximum;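 note: resazurin reduction fluorescence as viability of cultured neurons; twelve days of exposure from plating with re-dosing on DIV 5 and 9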). The method in brief:
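Resazurin fluorescence, relative to DMSO, gauges viability after twelve days of exposure that began at plating of rat cortical neurons (1.5 x 10^5 cells/well, 48-well MEA); treatment renewed with full medium exchange on DIV 5 and 9.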

Test [7] is described as follows: CCTE_Shafer_MEA_dev_mutual_information_norm: CCTE's Neural Network Formation Assay for Mutual Information Normalization, Shafer Lab (AID 2284091).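 For AC50: mutual information between electrodes summarised as area under curve across four recording days; potency is for a decrease in mutual information relative to DMSO.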 The method in brief:
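Shared information across electrodes, tracked on days 5, 7, 9 and 12 of network development and collapsed as trapezoidal area under the curve. Rat cortical cultures were treated continuously from plating, with treatment renewed at feeds on DIV 5 and 9; DMSO baseline, negative-direction fit.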

The nature of test [8]: CCTE_Shafer_MEA_dev_correlation_coefficient_mean: CCTE's Neural Network Formation Assay for Mean Correlation Coefficient, Shafer Lab (AID 2284093).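 For AC50: well mean pairwise spike train correlation integrated as AUC over recording days 5 to 12; potency fitted for loss of correlation relative to DMSO vehicle wells.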 The method in brief: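 Primary rat cortical neurons on PEI-coated 48-well MEA plates (16 electrodes/well) were exposed from plating day 0 through DIV12, with compound renewed at DIV5 and 9. Pairwise spike correlations were averaged per well; trapezoidal AUC across DIV5, 7, 9, 12.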

Test [9] is described as follows: CCTE_Mundy_HCI_Cortical_Synap_Neur_Matur_NeuriteSpotCountPerNeuriteLength: CCTE's Synaptogenesis and Neurite Maturation Assay in rat cortical cells for Neurite Spot Count per Neurite Length, Mundy Lab (AID 2284210). An outline of the steps: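 Synaptophysin spots per unit neurite length, measured by automated imaging of MAP2/synaptophysin/Hoechst-stained neurons. Cultures from rat cortex received chemical at DIV 7 with media change through DIV 12; glial growth arrested by AraC at DIV 5; DMSO baseline.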

Test [10] is described as follows: CCTE_Mundy_HCI_Cortical_Synap_Neur_Matur_BPCount: CCTE's Synaptogenesis and Neurite Maturation Assay in rat cortical cells for Branch Point Count, Mundy Lab (AID 2284211). An outline of the steps: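 In this multiplexed morphology assay, cortical cells from rat receive chemicals at DIV 7 and are fixed at DIV 12, then immunostained and imaged; branch points are counted, with DMSO as baseline.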

The nature of test [11]: CCTE_Mundy_HCI_Cortical_NOG_NeuriteCount: CCTE's Neurite Outgrowth Assay in rat cortical cells for Neurite Count, Mundy Lab (AID 2284212).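 Note: cells fixed about two days after chemical exposure began.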 An outline of the steps: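 Rat cortical primary cells; compound added 2 h post-plating, 1/10 dilution of working solution. Anti-betaIII-tubulin/AF488 ICC; ArrayScan neurite count vs DMSO.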
The nature of test [12]: CCTE_Mundy_HCI_Cortical_NOG_NeuriteLength: CCTE's Neurite Outgrowth Assay in rat cortical cells for Neurite Length, Mundy Lab (AID 2284213).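 For AC50: neurites imaged about 48 to 50 h after chemical exposure began.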 The method in brief:
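First, rat primary cortical cells were plated and, 2 h later, given test chemical as a 1/10 dilution. Finally, βIII-tubulin immunostaining enabled automated imaging of neurite length.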

A short description of test [13]: UKN5_HCS_SBAD2_cell_viability: Viability Assessment in the University of Konstanz (UKN) Leist Lab Neurite Outgrowth Assay in human iPSC-derived immature Dorsal Root Ganglia Neurons (UKN5) (AID 2284056). An outline of the steps: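 iPSC-derived immature peripheral neurons (SBAD2) seeded on Matrigel with CHIR99021, SU5402 and DAPT, dosed 1 h later for 24 h. Viability from Hoechst H-33342 and calcein-AM live staining, high-content imaging; bidirectional fit versus DMSO.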

Test [14] in a line: UKN5_HCS_SBAD2_neurite_outgrowth: University of Konstanz (UKN) Leist Lab Neurite Outgrowth Assay in human iPSC-derived immature Dorsal Root Ganglia Neurons (UKN5) (AID 2284070). To be noted: actives raise or lower the signal. The method in brief:
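Neurite outgrowth is quantified as calcein-AM-labelled neurite area in human iPSC-derived peripheral neurons treated for 24 h, starting 1 h after plating in medium with CHIR99021 (1.5 uM), SU5402 (5 uM) and DAPT (5 uM).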

Test [15] is described as follows: UKN2_HCS_IMR90_neural_migration: University of Konstanz (UKN) Leist Lab Neural Crest Cell Migration Assay in human induced IMR90 Pluripotent Stem Cells (UKN2) (AID 2284204). To be noted: actives raise or lower the signal. The method in brief:
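High-content imaging of calcein-AM and Hoechst stained cells quantifies migration into a stopper-defined gap after 24 h compound exposure. Neural crest cells from IMR90 iPSC migrated 24 h in EGF/FGF N2-S medium before dosing; DMSO baseline.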

The nature of test [16]: UKN4_HCS_LUHMES_neurite_outgrowth: University of Konstanz (UKN) Leist Lab Neurite Outgrowth Assay in human LUHMES cells (UKN4) (AID 2284206). To be noted: actives raise or lower the signal. An outline of the steps: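 Neurite area in dopaminergic-model LUHMES neurons is measured by high-content imaging of calcein-AM after 24 h treatment starting shortly after day-2 replating; Hoechst staining tracks viability.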

The nature of test [17]: IUF_NPC1b_proliferation_BrdU_72hr: Leibniz Research Institute for Environmental Medicine (IUF) 72-hour Neural Progenitor Cell Bromodeoxyuridine (BrdU) Proliferation Assay (NPC1b) (AID 2284207). An outline of the steps: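 Human fetal cortex-derived (GW 16-19) neural progenitor spheres, 0.25-0.35 mm, one per well in EGF/FGF proliferation medium, exposed to compound for 72 h at 37C, pH 7.2-7.6. BrdU incorporation over the final 16 h read by luminescence ELISA, relative to DMSO.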

Test [18] in a line: IUF_NPC1a_proliferation_area_72hr: Leibniz Research Institute for Environmental Medicine (IUF) 72-hour Neural Progenitor Cell Proliferation Area Assay (NPC1a) (AID 2284208). An outline of the steps: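 Read-out: increase in sphere area over 72 h by automated phase-contrast imaging, fitted in positive direction versus DMSO baseline. One hNPC sphere (0.25-0.35 mm) per well in EGF/FGF medium; growth-factor withdrawal served as positive control.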

Test [19] can be described thus: IUF_NPC1_viability_72hr: Viability Assessment at 72 hours in the Leibniz Research Institute for Environmental Medicine (IUF) Neural Progenitor Cell Proliferation Assay (NPC1) (AID 2284209). The method in brief:
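Three-day continuous exposure of human neural progenitor spheres under EGF/FGF-driven proliferation; cell viability scored by alamar blue signal versus DMSO.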

As to `CCc1ccc(O)c(C(C)(C)C)c1`, the call in [1] and in test [2] was inactive.

A word on the AC50: it is the concentration giving half of the maximal activity seen. In the case of `CCCCCCCCCCCCCCCCOS(=O)(=O)O`, the AC50 in the test with DIO3 (gene 1735) is 6.12 µM (active).

Take `CCCCCCCC/C=C\CCCCCCCC(=O)OC[C@@H](O)[C@H]1OC[C@H](O)[C@H]1O`: the molecule was called inactive in test [1].

For the molecule `OC(Cn1cncn1)(Cn1cncn1)c1ccc(F)cc1F`, the call in test [3], in test [4], in test [5], in [6], in [7] and in test [8] was inactive. For the same molecule, the molecule was classed as inactive in test [9], in test [10], in test [11] and in test [12].

As to `NCC(F)(F)C(F)(F)C(F)(F)C(F)(F)F`, the molecule was called inactive in test [3], in [4], in test [6], in test [7] and in test [8].

In the case of `CCCCC(CC)C(=O)OCCOCCOCCOC(=O)C(CC)CCCC` (centres undefined), the outcome in test [2] was inactive.

Take `CCOc1ccc2[nH]cc(C(=O)NCc3ccccc3)c(=O)c2n1`: the call in [3], in test [4], in [6], in [7] and in [8] was inactive.

In the case of `COc1cc(C(C)C)c2c(c1)S(=O)(=O)N(COc1cc(=O)n3cccc(OCCN4CCCCC4)c3n1)C2=O`, in the test on DIO3 (gene 1735), the concentration at half-maximal activity (AC50) is 4.67 µM (active). Moreover, the outcome in [1] was inactive.

Turning to `OC(CCl)CCl`, the result in [1] and in [2] was inactive.

On to `c1ccc2cc3ccccc3cc2c1`, for which the molecule was called inactive in [3], in [4], in [5], in test [2], in test [7] and in [8]. The molecule was classed as inactive in test [9], in test [10], in [11] and in test [12]. The AC50 in test [4] was 218 nM (active).

On to `Nc1ccn([C@@H]2O[C@H](CO)[C@@H](O)[C@@H]2O)c(=O)n1`, for which the AC50 was 118 nM (active) and 206 nM (active) in [3]; 179 nM (active) and 84 nM (active) in test [4]; 20.4 µM (active) and 2.69 µM (active) in [5]; 1.2 µM (active) in [14]; 18.5 µM (active) and 1.67 µM (active) in [6]; 89.3 nM (active) and 97.6 nM (active) in test [7]. The AC50 in test [8] was 89.9 nM (active) and 112 nM (active); in test [18] it was 0.109 µM (active); in test [19], 0.191 µM (active); in test [9], 23.2 µM (active); in test [10], 7.42 µM (active); in test [11], 9.69 µM (active) and 4.75 µM (active). Also, in [12], the AC50 was 9.08 µM (active) and 3.77 µM (active). Further, the molecule was classed as inactive in [13], in [15], in test [16], in [17], in [9] and in [10].

Consider `CCCC(CCC)C(=O)O`, for which the AC50 in [3] was 576 µM (active); in test [4] it was 488000 nM (active); in test [13], 5000 µM (active); in test [14], 5000 µM (active); in test [16], 7760 µM (active); in test [17] it was 1040 µM (active). In addition, the AC50 in test [19] was 2090 µM (active). The call in [5], in test [6], in [7], in test [8], in [15] and in test [9] was inactive. Besides, the molecule was classed as inactive in test [10], in test [11] and in test [12].

Regarding `COCc1nnc(-c2ccc[n+]([O-])c2)n1-c1c(Cl)c(Cl)cc2[nH]c(=O)c(=O)[nH]c12`, the call in [1] and in test [2] was inactive.

In the case of `OCc1ccccc1`, the outcome in test [2] was inactive.

Regarding `C=CCc1cc(S(=O)(=O)c2ccc(O)c(CC=C)c2)ccc1O`, the AC50 in the test with DIO3 (gene 1735) was 62.5 µM (active). Besides, the call in [1] and in [2] was inactive.

Consider `CCCc1ccccc1`, for which the molecule was called inactive in test [1] and in test [2].

In the case of `O=C(Cl)C(F)(F)C(F)(F)C(F)(F)C(=O)Cl`, the call in test [3], in test [4], in test [6], in test [7] and in test [8] was inactive.

Consider `c1ccc(C(O[C@@H]2CCCN(CCc3ccc4c(c3)OCO4)C2)c2ccccc2)cc1`, for which the call in test [1] and in test [2] was inactive.

In the case of `NNC(=O)c1ccncc1`, the molecule was called inactive in test [3], in [4], in [6], in test [7], in test [8] and in test [9]. Besides, the outcome in [10], in test [11] and in test [12] was inactive.
